Hits are enriched below; roughly 6% of the tested compounds scored in any of these assays.
DRD3 antagonist: qHTS of D3 Dopamine Receptor Antagonist: qHTS; D(3) dopamine receptor (Homo sapiens), P35462; D3R cells, DiscoveRx beta-arrestin luminescence, antagonist mode; hits give low values; max response, negative = inhibition, %; hit rate 2.5% among 360,000; AID 652054, 2013; in the data active = max response below about -50%; inconclusive = no clear call, values can overlap the other calls; also: % is scaled to controls: 0 for no effect and ±100 for the full control effect
Target sequence (P35462 whole entry, looked up): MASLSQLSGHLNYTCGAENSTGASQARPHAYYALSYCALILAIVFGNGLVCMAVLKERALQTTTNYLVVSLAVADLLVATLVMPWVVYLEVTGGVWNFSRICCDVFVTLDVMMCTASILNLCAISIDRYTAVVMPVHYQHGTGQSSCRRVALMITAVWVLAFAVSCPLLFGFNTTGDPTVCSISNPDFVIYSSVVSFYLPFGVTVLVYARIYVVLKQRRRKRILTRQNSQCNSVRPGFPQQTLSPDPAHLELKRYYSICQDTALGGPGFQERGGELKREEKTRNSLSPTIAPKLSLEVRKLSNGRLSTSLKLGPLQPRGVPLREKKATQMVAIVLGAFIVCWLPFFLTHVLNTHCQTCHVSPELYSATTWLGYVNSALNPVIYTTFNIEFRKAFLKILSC
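Cells expressing the human receptor were seeded at 1500 cells/well, incubated overnight at 37 degrees C in 5% CO2, then exposed to library compounds with dopamine controls for 90 minutes at 37 degrees C before luminescent detection.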
D1 antag: Antagonist of Human D 1 Dopamine Receptor: qHTS; activity change, negative = inhibition, % at 10 µM; D(1A) dopamine receptor (Homo sapiens), P21728; hit rate 3.2% among 360,000; HEK293 TREx D1 cells, calcium flux, dopamine EC80; hits give low values; in the data active = activity change below about -30%; also: % is scaled to controls: 0 for no effect and ±100 for the full control effect
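Antagonism measured as reduced calcium response to an EC80 dopamine addition following 180 s compound pre-read; cells were inducible HEK293 Trex D1 plated overnight at 30 C, read kinetically at 1 cycle/sec.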
DRD3 agonist: qHTS of D3 Dopamine Receptor Agonist: qHTS; D(3) dopamine receptor (Homo sapiens), P35462; D3R DiscoveRx beta-arrestin cells, luminescence, 90 min; max activation, %; hit rate 0.58% among 410,000; AID 652048, 2013; in the data active = max activation above about 30%; also: 0% is about no effect
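Agonist mode: compounds and dopamine controls were applied to plated cells for 90 min at 37 degrees C after an overnight attachment at 1500 cells/well. Luminescent read-out followed 30 - 60 minutes at room temperature with DiscoveRx detection reagent.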
D1 agonist: Allosteric Agonists of the Human D1 Dopamine Receptor: qHTS; D(1A) dopamine receptor (Homo sapiens), P21728; HEK293 T-REx D1 cells, calcium flux, agonist mode; activation, % at 2 µM; hit rate 1% among 360,000; AID 504660, 2011; in the data active = activation above about 30%; also: 0% is about no effect
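Agonism was scored from calcium flux recorded over 180 s (1 read/s) after pintool compound addition, following a 10-cycle baseline. Cells were inducible force-coupled HEK293 TREx D1, plated overnight at 30 C and loaded with no-wash calcium dye.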
D1 PAM: Potentiators of Human D1 Dopamine Receptor: qHTS | HEK293 TREx D1 cells, calcium flux, dopamine EC20 potentiation | potentiation, % at 10 µM | hit rate 0.036% among 360,000; in the data active = potentiation above about 30%; also: 0% is about no effect
Active calls of the source: *; u = inconclusive; x = no result given; ! = not confirmed by another sample.

SMILES	DRD3 antagonist	D1 antag	DRD3 agonist	D1 agonist	D1 PAM
O=C(COc1ccccc1)N1CCN(CC(O)COc2ccccc2)CC1 (configuration not stated)	-74*	13	-13	1	3
COc1cccc(CN2CCN(c3ccc(F)cc3)CC2)c1OC	u	x	-10	x	x
CC(C)N1CCN(Cc2ccccc2C(F)(F)F)CC1CCO (configuration not stated)	-53*	5	-11	1	-4
COc1ccc(CN2C(=O)NC(=O)/C(=C/c3cc(OC)c(OC)c(OC)c3)C2=O)cc1	-10	-13	-3	5	2
COc1ccc(CCNCc2ccc(Br)cc2)cc1OC	-60*	-11	-15	43*	-9
Nc1c2c(nc3sc4c(c13)CCCCC4)CCCC2	2	-42*	2	20	-12
CCc1ccc2c(CN3CC=C(c4ccccc4)CC3)cc(=O)oc2c1	3	8	12	0	4
COC(=O)[C@@H](N)CCCN/C(N)=N/[N+](=O)[O-]	x	x	-9	x	x
CCC1(c2ccccc2)CCC(=O)NC1=O (configuration not stated)	x	x	7	x	x
CCC1(CC)C(=O)NC(=O)NC1=O	x	x	-6	x	x
Clc1cccc(N2CCNCC2)c1Cl	-56*	-18	7	9	-9
Cc1cc2c(C(C)C)c(O)c(O)c(C=O)c2c(O)c1-c1c(C)cc2c(C(C)C)c(O)c(O)c(C=O)c2c1O	x	3	13	34*!	-5
O=[N+]([O-])C(Br)(CO)CO	x	x	-1	x	x
CC1(C)CC(=O)C2=C(C1)NC(=O)C21C(C(=O)OC(C)(C)C)=C(N)Oc2ccc(Br)cc21 (configuration not stated)	30	5	31*	5	8
CC[C@@H](O)C(C[C@@H](C)N(C)C)(c1ccccc1)c1ccccc1	x	x	7	x	x
OCCN1C2CCC1CC(O)(c1ccc(F)cc1)C2 (configuration not stated)	-68*	4	-22	6	-11
N=C1SCC(=O)N1Cc1ccccc1	5	-31*	3	3	-4
CCOC(=O)C1(CCc2ccccc2)CCN(Cc2ccc3c(c2)OCCO3)CC1	u	-20	-11	2	-3
COc1cccc(NP(=O)(Oc2ccccc2)Oc2ccccc2)c1	-1	-2	4	2	2
O=C1C(I)=CC(=C(c2cc(I)c(O)c(I)c2)c2ccccc2C(=O)O)C=C1I	x	x	14	x	x
CN(C)C1CCc2[nH]c3c(F)cc(F)cc3c2C1 (configuration not stated)	-105*	x	-10	x	x
Oc1ccc(Cl)cc1CN1CCN(Cc2ccccc2)CC1	-66*	-3	-3	3	-8
NC(=O)CN1CC(O)CC1=O (configuration not stated)	x	x	-11	x	x
COc1cc(/C=C/c2nc3ccccc3c(=O)n2-c2cccc(O)c2)ccc1O	16	-28	8	19	-10
C[C@H]1[C@@H]2Cc3ccc(O)cc3[C@@]1(C)CCN2C	x	x	0	x	x
SMILES	DRD3 antagonist	D1 antag	DRD3 agonist	D1 agonist	D1 PAM
C[C@]12CC[C@H]3[C@@H](CCC4=C(O)C(=O)CC[C@@H]43)[C@@H]1CC[C@@H]2OC(=O)CCC1CCCC1	x	x	3	x	x
CN1C(=O)C(O)N=C(c2ccccc2)c2cc(Cl)ccc21 (configuration not stated)	x	x	4	x	x
O=P(Nc1cccc(Cl)c1)(Oc1ccccc1)Oc1ccccc1	21	x	32*	0	2
CCN(CC)CCc1c[nH]c2ccccc12	x	x	-7	x	x
CN1[C@@H]2CC[C@H]1CC(OC1c3ccccc3CCc3ccccc31)C2 (some centres not stated)	-91*	-43*	-88	44*	3
Oc1ccc([C@H]2CNCc3c2ccc(O)c3O)cc1O	x	x	10	x	x
COc1ccc(Cl)cc1C(=O)C1CCCN(CCO)C1 (configuration not stated)	-50*	-1	-27	1	-1
